PubChem BioAssay (NCATS)
Results filed as inconclusive are left out. A call without a number means that no potency is given here. Values without a mark were called inactive. Activity calls are given as the source filed them. The call rests on the fitted dose curve; in most records, active means well fitted activation curve with a large enough effect; inconclusive means small, poorly fitted or top-dose-only effect; inactive means flat fitted curve, though single readings scatter. Where a SMILES comes first, the peptide text is derived from it.

Assay: Primary redox qHTS assay for identification of artifact compounds. (AID 1845223)
Settings: Amplex Red/HRP redox cycling with DTT, fluorescence; series mostly up to 53.8 µM
Summary of the method: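 Redox-cycling detection via DTT (250 uM final) oxidation coupled to Amplex Red (25 uM)/HRP (250 mU/mL) in HBSS. 15 min preincubation plus 30 min after DTT, room temperature. Ex/Em 525/598 nm; 4-parameter Hill fit against DMSO and 10 uM DA3003.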

COc1cc(C[C@H]2COC(=O)[C@@H]2Cc2ccc(O)c(OC)c2)ccc1O
Potency: inactive

C[C@@H]1O[C@@H](OC[C@H]2O[C@@H](OCCc3ccccc3)[C@H](O)[C@@H](O)[C@@H]2O)[C@H](O)[C@H](O)[C@H]1O
Potency: inactive

CN1CC[C@@H](NC(=O)Nc2ccc(C#N)cc2)C[C@@H]1c1nc2ccccc2[nH]1
Potency: inactive

N[C@@H](CC(=O)N1CCn2c(nnc2C(F)(F)F)C1)Cc1[nH]nc2c(F)c(F)ccc12
Potency: inactive

CC(=O)c1c(C)cc(O[C@@H]2O[C@H](CO)[C@@H](O)[C@H](O)[C@H]2O)cc1O
Potency: inactive

CC[C@H](C)/C=C(C)/C=C/C(=O)Cc1cc(O)c(C)c(O)c1C=O
Potency: inactive

Cn1c(=O)cc(N2CCCC(N)C2)n(Cc2ccccc2C#N)c1=O (stereo not drawn)
Potency: inactive

COc1ccc(C2=CC(=O)OC2Cc2ccc(O)cc2)c(O)c1 (stereo not drawn)
Potency: inactive

CC1(C)O[C@]23C[C@H]1C[C@H](OC(=O)c1ccoc1)[C@]2(C)[C@@H](OC(=O)c1ccoc1)CCC3(C)O (stereo partly drawn)
Potency: inactive

CC(C)C1(O[C@@H]2O[C@H](CO)[C@@H](O)[C@H](O)[C@H]2O)CC=C(CO)CC1 (stereo partly drawn)
Potency: inactive

c1ccc(Nc2nc3c(s2)CCCc2[nH]ncc2-3)nc1
Potency: inactive

CC(C)CNC(=O)/C=C/CCCCc1ccc2c(c1)OCO2
Potency: inactive

Cc1cc(O)c(C(C)C)cc1O[C@@H]1O[C@H](CO)[C@@H](O)[C@H](O)[C@H]1O
Potency: inactive

C[C@@H](Nc1cc(NS(=O)(=O)N2CCC2)nc(SCc2cccc(F)c2F)n1)[C@@H](O)CO
Potency: inactive

CC(C)C(=O)c1cn(CC(=O)COc2ccc(Oc3ccccc3)cc2)c2ccc(C(=O)O)cc12
Potency: inactive

CCCC(N[C@@H](C)C(=O)N1[C@H](C(=O)O)C[C@@H]2CCCC[C@@H]21)C(=O)OCC (stereo partly drawn)
Potency: inactive

CC(C)CC(=O)OC[C@H]1O[C@@](COC(=O)CC(C)C)(O[C@H]2O[C@H](CO)[C@@H](O)[C@H](O)[C@H]2OC(=O)CC(C)C)[C@@H](OC(=O)CC(C)C)[C@@H]1O
Potency: inactive

C[C@@H]1O[C@@H](O[C@H]2[C@H](O[C@H]3[C@H](O[C@H]4CC[C@@]5(C=O)C(CC[C@]6(C)C5CC=C5C7CC(C)(C)C[C@@H](O)[C@]7(C)CC[C@]56C)C4(C)C)O[C@H](C(=O)O)[C@@H](O)[C@@H]3O)OC[C@@H](O)[C@@H]2O)[C@H](O)[C@H](O)[C@H]1O (stereo partly drawn)
redox activity (% of DA3003): 8.98% [at 11.5 µM]

C[C@@H](O)[C@H](N)C(=O)N1CCC[C@H]1C(=O)N1CCC[C@H]1C(=O)N[C@H](C(N)=O)[C@@H](C)O (H-TPPT-NH2)
redox activity (% of DA3003): 17.6% [at 11.5 µM]

C=CC(C)(O)CC/C=C(/C)C(=O)OC1C(OC2OCC(OC3OC(CO)C(O)C(O)C3O)C(OC3OCC(O)C(OC4OC(C)C(O)C(O)C4O)C3O)C2O)COC(OC(=O)C23CCC(C)(C)CC2C2=CCC4C5(C)CCC(OC6OC(CO)C(OC7OC(CO)C(O)C(OC8OCC(O)C(O)C8O)C7O)C(O)C6O)C(C)(C)C5CCC4(C)C2(C)CC3O)C1O (stereo not drawn)
redox activity (% of DA3003): 3.8% [at 6.41 µM]

CCOc1cc2ncc(C#N)c(Nc3ccc(OCc4ccccn4)c(Cl)c3)c2cc1NC(=O)/C=C/CN(C)C
Potency: inactive

CCOC(=O)[C@H]1O[C@@H]1C(=O)N[C@@H](CC(C)C)C(=O)NCCC(C)C
Potency: inactive

Cc1onc(-c2ccccc2)c1C(=O)N[C@@H]1C(=O)N2[C@@H]1SC(C)(C)[C@@H]2C(=O)O
Potency: inactive

CC(=O)O[C@@H]1[C@H](O[C@@H]2OC[C@](O)(CO)[C@H]2O)[C@@H](O[C@@H]2O[C@@H](C)[C@H](O)[C@@H](O)[C@H]2O)[C@H](OC(=O)[C@]23CCC(C)(C)C[C@H]2C2=CCC4[C@@]5(C)C[C@H](O)[C@H](O[C@@H]6O[C@H](C(=O)O)[C@@H](O)[C@H](O)[C@H]6O)[C@@](C)(C(=O)O)C5CC[C@@]4(C)[C@]2(C)CC3)O[C@@H]1C (stereo partly drawn)
redox activity (% of DA3003): 2.26% [at 11.5 µM]

CC1=CC(=O)OC(C)(CC(C)(O)C(=O)O)C1 (stereo not drawn)
Potency: inactive

COc1cc([C@H]2OC[C@]3(OC(C)=O)[C@@H](c4ccc(O[C@@H]5O[C@H](CO)[C@@H](O)[C@H](O)[C@H]5O)c(OC)c4)OC[C@H]23)ccc1O
Potency: inactive

CN1C(=O)c2ccccc2-n2c(nc3ccccc3c2=O)[C@@]12O[C@H]2c1ccccc1
Potency: inactive

OC[C@H]1O[C@@H](n2cnc3c2NC=NC[C@H]3O)C[C@@H]1O
Potency: inactive
